Myeloid diff 2 – induction of myeloid progenitor differentiation, primary screen, cell-based, flow cytometry, MLPCN library; ER-HoxA9 myeloid progenitors, lysozyme-GFP differentiation; calls only at 10 µM; 360,000 compounds, 1% hits;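 active = normalized GFP-positive differentiation at or above the plate's own cutoff, the solvent-only control mean plus 3 SD; inconclusive = no clear call, values can overlap the other calls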;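 also: cells exposed to compound for four days before flow analysis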
CHRM1 antagonist – human M1 muscarinic receptor antagonists, primary screen, CHO-K1 cells, Fluo-8 calcium fluorescence, 1536-well | AID 588852, 2011 | CHO-K1 hM1, ACh EC80 antagonist | inhibition, % at 3 µM | 360,000 compounds, 1.3% hits;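 active = percent inhibition above its own plate's cutoff, namely the mean of that plate's compound wells plus 3 SD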;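 also: peak over basal fluorescence ratio during 140 s after agonist addition; 0% = ACh EC80 plus DMSO and 100% = DMSO alone without agonist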
Target sequence (P11229 whole entry, looked up): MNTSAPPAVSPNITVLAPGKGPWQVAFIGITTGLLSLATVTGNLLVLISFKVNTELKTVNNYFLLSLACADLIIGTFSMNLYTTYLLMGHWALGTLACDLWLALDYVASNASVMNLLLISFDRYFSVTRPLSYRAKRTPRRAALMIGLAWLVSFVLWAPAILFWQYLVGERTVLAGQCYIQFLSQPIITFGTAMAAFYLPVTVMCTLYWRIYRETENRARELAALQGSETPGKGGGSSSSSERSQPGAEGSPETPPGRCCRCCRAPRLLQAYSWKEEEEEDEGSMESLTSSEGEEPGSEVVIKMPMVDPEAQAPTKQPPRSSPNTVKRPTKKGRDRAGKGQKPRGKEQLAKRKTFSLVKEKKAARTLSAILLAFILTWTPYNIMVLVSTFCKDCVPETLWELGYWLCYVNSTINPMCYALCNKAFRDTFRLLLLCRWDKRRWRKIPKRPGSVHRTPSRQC
SKN-1 block – suppressors of acrylamide-induced Pgst-4::GFP reporter in worms, primary screen, SKN-1 inhibitor project, whole organism, uHTS, GFP/RFP fluorescence ratio, strain VP596; C. elegans VP596 Pgst-4::GFP/RFP ratio, 24 h; inhibition, % at 21.8 µM; 360,000 compounds, 0.49% hits;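 active = interference check ratio from 0.5 to 1.5 plus GFP to RFP signal ratio inhibition reaching or exceeding a fixed threshold, cut at about 30% in these data, passing the limit was not always enough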
ATG4B inh – ATG4B protease inhibitors, primary screen, biochemical, fluorescence, uHTS | ATG4B cleavage of LC3-PLA2, NBD-HPC fluorescence, 1 h | inhibition, % at 8.33 µM | 340,000 compounds, 0.51% hits | AID 504462, 2011; in the data active = inhibition above about 40%
CHRM1 agonist – human M1 muscarinic receptor agonists, primary screen, Fluo-8 calcium fluorescence, CHO-K1 cells, HTS | Muscarinic acetylcholine receptor M1 (Homo sapiens), P11229 | CHO-K1 hM1, agonist mode; 0% DMSO, 100% acetylcholine EC100 | activation, % at 3 µM | 360,000 compounds, 0.33% hits | AID 588814, 2011;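 active = activation above the run's mean compound activation plus 3 SD, cut at about 16% in these data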;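 also: peak over basal fluorescence ratio within a 140 s kinetic read after compound addition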
M1 PAM – human M1 muscarinic receptor positive allosteric modulators, primary screen, CHO-K1 cells, Fluo-8 calcium fluorescence, 1536-well; activation, % at 3 µM; 360,000 compounds, 0.088% hits; CHO-K1 hM1, ACh EC20; 0% = ACh EC20, 100% = maximal ACh; in the data active = activation above about 19%, passing the limit was not always enough
Myeloid diff – inducers of myeloid progenitor differentiation, confirmation, cell-based, GFP/Mac1 flow cytometry, cherry pick 01. ER-HoxA9 myeloid progenitors, GFP/Mac1 double-positive flow. calls only. AID 651706, 2012. 2,300 compounds, 2% hits. shares compounds with Myeloid diff 2;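 active = share of green or green-and-red cells above 9 and 9% in run 1 or 4 and 3% in run 2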
GFP autofluor – compound fluorescence in myeloid differentiation counter-screen. fluorescence response, % (concentration not given with the values). shares compounds with Myeloid diff 2. ER-HoxA9 myeloid progenitors, no estrogen, GFP autofluorescence flow cytometry; vehicle wells 0%, positive control 100%. 2,300 compounds, 7.4% hits;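 active = over 5% cells positive for green fluorescent reporter, or over 2% positive for both it and APC stain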;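 also: range taken on the double positive population between DMSO and positive control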
* hit, by the source's call; i = inactive; ? = inconclusive; · = not tested or not shown; + = active, no number. Shown are actives, neighbours in structure and some others; about 3.5% of the full set was active somewhere.

SMILES	Myeloid diff 2	CHRM1 antagonist	SKN-1 block	ATG4B inh	CHRM1 agonist	M1 PAM	Myeloid diff	GFP autofluor
CN(C)/C=C(\C=O)c1ncc(C(F)(F)F)cc1Cl	i	-5	0	4	-5	3	·	·
COc1cccc(NC(=O)CSc2nnc(-c3ccco3)c(-c3ccco3)n2)c1	+	-2	9	14	-4	-2	i	0
CCOc1ccc(Nc2oc(-c3ccco3)nc2C#N)cc1	+	15	-4	3	-4	3	i	0
COc1ccc(N2CCN(CCCNC(=O)C(=O)c3c(C)[nH]c4ccccc34)CC2)cc1	i	-7	-7	1	-6	3	·	·
CCCCn1nc(NC(=O)COC)c2cc3cc(OC)ccc3nc21	i	3	16	-1	0	-1	i	0
CCOc1ccc(CN2C(=O)c3ccccc3C2=O)cc1C(=O)N1CCC(C(N)=O)CC1	i	-8	7	7	-1	9	·	·
O=c1[nH]c(CN2CCN(c3ccccc3)CC2)nc2scc(-c3ccccc3)c12	+	8	9	-8	-4	-4	i	0
Oc1cc(-c2ccncc2)cc2cccnc12	+	8	19	-4	-2	1	i	0
Cc1cccc(N2CCN(C(=O)C3CCN(c4nnc(-n5cccc5)s4)CC3)CC2C)c1 (centres undefined)	i	20	0	-2	-3	-24	·	·
COc1cc(NC(=S)Nc2ccccn2)c(OC)cc1Cl	i	12	-5	-14	-11	-11	i	0
CCCCN(C(=O)c1ccc([N+](=O)[O-])o1)c1c(N)n(CCCC)c(=O)[nH]c1=O	+	-15	7	6	0	10	i	2
CC(C)CNc1ncnc2c1ncn2[C@H]1CN(CCc2ccccc2)C[C@@H](CO)O1	i	-9	21	·	-2	4	·	·
COc1ccc(NC(=O)C2CCCN(S(=O)(=O)c3cccs3)C2)cc1OC (centres undefined)	+	-4	0	-4	-4	-2	i	0
Cc1ccc(NC(=O)C2(C)CCN2C(=O)Cc2ccc(C(C)(C)C)cc2)cc1C (centres undefined)	i	13	-4	·	0	-11	·	·
CCOC(=O)c1cc(C(=O)OCC)c2cc(Br)ccc2n1	+	-7	2	4	-7	7	i	0
O=C(Cc1ccccc1)NCC(=O)OCC(=O)c1ccc(OC(=O)c2ccccc2)cc1	i	9	5	4	3	-2	i	0
O=C(Nc1ccccc1Cl)Nc1ccnn1C1CCN(C(=O)CCN2CCCO2)CC1	i	0	11	-10	-4	-2	·	·
CS(=O)(=O)NCCSCc1ccco1	i	-5	-5	2	7	21	i	1
N/C(Cc1cccc2ccccc12)=N\OC(=O)COc1ccccc1	i	-9	4	17	-9	2	i	0
Cc1ccc(S(=O)(=O)CCSc2ccc(C(F)(F)F)cn2)cc1	i	-6	1	0	-4	3	·	·
COc1ccc(C2N(c3ccc(C)cc3)CCN2c2ccc(C)cc2)cc1O	i	3	4	4	-14	1	i	0
N#Cc1c(N)n(-c2cccc(C(=O)O)c2)c2nc3ccccc3nc12	+	5	-8	-5	-3	0	i	0
CC1CC(C)(C)NC(=S)N1CCCC(=O)NCc1ccccc1 (centres undefined)	i	-1	-8	9	-6	2	i	0
CC(=O)c1cccc(NC(=O)c2cc(=O)[nH]c3ccc(S(=O)(=O)N4CCOCC4)cc23)c1	i	-4	-2	-1	-2	0	·	·
CN1C(=O)N2CN(C3CCCCC3)CN3C(=O)N(C)C1C23 (centres undefined)	i	-5	0	5	-3	4	i	0
SMILES	Myeloid diff 2	CHRM1 antagonist	SKN-1 block	ATG4B inh	CHRM1 agonist	M1 PAM	Myeloid diff	GFP autofluor
Cn1c(Cn2cnc(Cl)c2Cl)nc2ccccc21	i	-8	-16	0	-3	7	i	1
O=C(CN1CCCCCC1)Nc1ccccc1OC(F)F	i	2	-6	10	-6	11	·	·
CCC(=S)/C=C1\Sc2ccccc2N1CCCS(=O)(=O)O	i	-9	-14	-17	-2	5	i	4
O=C(Nc1ccccc1)C1=C[C@H](c2ccc3c(c2)OCO3)C[C@H](OCc2ccc(CO)cc2)O1	i	0	-3	11	-3	9	·	·
CN(C)c1ccc(S(=O)(=O)NCC(=O)N2CCN(c3ccccc3)CC2)cc1[N+](=O)[O-]	+	-8	4	-4	-6	13	i	0
Cn1c(N)c(S(=O)(=O)N2CCN(c3cccc(Cl)c3)CC2)c(=O)n(C)c1=O	i	-5	4	4	-3	5	·	·
COc1ccc(-n2nc(C(=O)NCC(=O)N3CCN(c4cccc(Cl)c4)CC3)c3ccccc3c2=O)c(OC)c1	i	-3	-6	-2	-2	3	i	0
CC(CCc1ccccc1)NC(=O)c1nnc(Cc2ccc(Cl)cc2)o1 (centres undefined)	i	7	-1	0	-12	-14	i	0
O=C(NCCc1ccco1)C(=O)NCC1CCCN1S(=O)(=O)c1ccccc1 (centres undefined)	+	10	5	-5	-2	-6	i	0
O=C(Nc1ccc2nc(-c3ccccc3)[nH]c2c1)c1ccco1	i	-5	4	-7	-1	6	·	·
N#CCCSC(=S)C1CCCC1=N (centres undefined)	i	-14	19	·	-6	8	·	·
CCCNC(=O)C1(C)CCN(C(=O)COc2ccc(Cl)cc2Cl)C1 (centres undefined)	i	-12	11	·	-2	6	·	·
CCCCCCN1CCN(C2CN(Cc3cn(Cc4ccc(C)cc4)nn3)S(=O)(=O)C2)CC1 (centres undefined)	i	·	3	·	·	·	i	0
